Results on 82 compounds are retold here after paper PMC9574860, “Chemical Toolkit for PARK7: Potent, Selective, and High-Throughput” (Journal of Medicinal Chemistry, 2022).

About 400 (5.1%) of roughly 7,900 compounds showed an effect of 50% or more. The entries come from a sample that favours strong results as a whole.

The target of the assay is Parkinson's disease protein 7 (PARK7/DJ1) (human, UniProt Q99497). As to the kind of experiment: primary screen, percent inhibition; read as competition with a fluorescent probe by fluorescence polarization; higher = more effect of the substance. Conditions: 100 µM. In a few lines: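 Covalent fragments at 100 μM final were incubated 2 h with 0.2 μM PARK7, then 20 nM probe JYQ-107 added for a further 2 h. Fluorescence polarization read at 480/520 nm; relative FP loss versus reference controls gave remaining enzyme activity.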
Sequence of Parkinson's disease protein 7 (PARK7/DJ1) (Q99497 whole entry, looked up, the tested form may be a part): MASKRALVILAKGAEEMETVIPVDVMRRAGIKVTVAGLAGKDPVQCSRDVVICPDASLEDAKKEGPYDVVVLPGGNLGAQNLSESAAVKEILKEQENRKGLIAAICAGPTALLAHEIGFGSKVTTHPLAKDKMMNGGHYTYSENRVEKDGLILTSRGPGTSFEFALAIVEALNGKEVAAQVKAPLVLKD
With `c1cc(OCC2CO2)c2cc[nH]c2c1` (stereo not shown), the Inhibition % is -2.42%.
The same measure for `N#Cc1cc(C(=O)Nc2ccccc2)c(N)nc1S`: 1.51%; for `COC(=O)c1ccccc1S(=O)(=O)F`: 52.5%; for `CN(Cc1cccnc1)C(=O)n1ccnc1`: 10.8%.
The same measure for `O=C(CCl)N1CCc2ccccc21`: -0.66%.
In the case of `COc1ccccc1COCC1CO1` (stereo not shown), the Inhibition % was determined as 4.72%.
As for `O=C(CCl)NC(=O)Nc1ccccc1`, the Inhibition % is given as 28.5%.
For `N#Cc1ccc(NCC2CCN(CC(F)(F)F)C2)cn1` (stereo not shown) the value was 5.73%; for `Cc1csc(CC(=O)NNC(=O)CCl)n1.Cl`, 0.415%; for `CC1(C)OB(c2cccc3scnc23)OC1(C)C`, 3.85%.
Turning to `CCN(Cc1ccc(OC)c(F)c1)C(=O)CCl`, the Inhibition % was 10%.
For `N#Cc1cc(N2CC(O)CC2c2cccc(F)c2)ccn1` (stereo not shown), the Inhibition % stood at 12.9%.
On to `O=C1CCC(CN2CCc3[nH]c4ccc(F)cc4c3C2)O1` (stereo not shown), for which the Inhibition % came out at 21.1%.
For `CN(C)C(=O)c1ccc(CNC(=O)CCl)cc1` the value was 2.36%.
With `O=c1[nH]nc(S)n2cccc12`, the Inhibition % is on record as 26.7%.
For the compound `CC(=O)N1CCc2sc(C(=O)CCl)cc2C1`, the Inhibition % was determined as 73.5%.
Turning to `O=S(=O)(F)c1nc2ccccc2s1`, the Inhibition % came out at 12.9%.
Turning to `O=S(=O)(F)c1ccc(S(=O)(=O)Nc2ccsc2)cc1`, the Inhibition % amounted to 27.7%.
On to `CN(C)S(=O)(=O)c1cccc(NC(=O)CCl)c1`, for which the Inhibition % is recorded as 15.5%.
Regarding `CCC(NC(=O)CCl)c1ccc(Cl)cc1` (stereo not shown), the Inhibition % was 14.1%.
As to `COc1cccc(NC(=O)CN(C)C(=O)CCl)c1`, the Inhibition % is recorded as 95.9%.
Regarding `N#Cc1nc(-c2ccc(Cl)cc2Cl)oc1N`, the Inhibition % is listed as -2.51%.
For `CC1(C)OB(c2ccc3ccc(N)cc3c2)OC1(C)C`, the Inhibition % worked out at 86.8%.
For `O=C(c1ccccc1)N1CCN(C(=O)n2ccnc2)CC1`, the Inhibition % is 2.18%.
Turning to `COCCCS(=O)(=O)N1CCC(Cl)CC1`, the Inhibition % was determined as 7.37%.
Take `NS(=O)(=O)c1ccc(NC(=O)CCl)cc1`: the Inhibition % is reported as 69.2%.
Regarding `O=C(Nc1ccc2c(c1)COC2)c1cccnc1S`, the Inhibition % came to 2.52%.
As for `O=C(c1cccs1)N1CCC(CS(=O)(=O)F)C1` (stereo not shown), the Inhibition % worked out at 97.1%.
The same measure for `C=CC(=O)NCCc1nc2ccc(F)cc2n1C`: 3.72%; for `C=CC(=O)N1CCc2c(cccc2C(F)(F)F)C1`: -3.37%; for `CSc1ccc(NC(=O)CCl)cc1`: 86%.
For `Oc1ccnc(S)n1`, the Inhibition % was 2.99%.
With `C=CC(=O)Nc1ccc2c(c1)OCCCO2`, the Inhibition % turned out to be 3.17%.
As to `N#Cc1ncn(Cc2c(F)cccc2Cl)n1`, the Inhibition % is reported as 0.988%.
As to `C=CC(=O)N1CCC(Oc2cccnc2N2CCCC2)C1` (stereo not shown), the Inhibition % was 13.2%.
The same measure for `C=CCNC(=O)C(C#N)=Cc1cc(F)ccc1F`: 6.92%; for `O=C(O)c1ccc(S(=O)(=O)F)c(Cl)c1`: 94.7%.
The same measure for `COc1cc(C=C(C#N)C(N)=O)ccc1OC(C)C`: 4.85%; for `Cc1cc(C(=O)CCl)c(C)n1-c1nccs1`: 4.37%; for `C=CC(=O)Nc1cc(F)ccc1C`: 3.57%.
Regarding `Cc1nc(S)c(C#N)c(C)c1C`, the Inhibition % is recorded as 3.15%.
Regarding `CCc1nc(C(C#N)=Cc2cnn(C)c2)sc1C`, the Inhibition % amounted to 2.61%.
As to `CC(C)(C)Nc1cc(F)c(S(=O)(=O)F)cc1N`, the Inhibition % was 7.67%.
In the case of `C=CC(=O)NCC1CCCc2ccccc21` (stereo not shown), the Inhibition % was 4.88%.
Turning to `C=CC(=O)N1CCC(S(=O)(=O)C(C)C)CC1`, the Inhibition % was 5.57%.
In the case of `COc1cc(C=C(C#N)C(=O)NC(C)C)cc(Cl)c1O`, the Inhibition % was -0.272%.
As for `O=C(CCl)N1CCC(C(=O)N2CCCCCC2)CC1`, the Inhibition % was 15.1%.
The same measure for `C=CC(=O)Nc1ccc(C)cn1`: 0.151%; for `N#Cc1ccc(C(=O)O)c(=O)[nH]1`: 83.7%.
For `O=C1OCCC1N1CCN(c2nccs2)CC1` (stereo not shown) the value was 2.57%; for `C=CC(=O)N1C[C@H](CC)CC[C@H]1C` (racemic), 10.5%.
Take `O=C(O)c1ccc(C2OCCO2)cc1`: the Inhibition % was found to be 7.82%.
Consider `N#CC(=Cc1cc2cc(F)ccc2o1)C(N)=O`, for which the Inhibition % is on record as 6.05%.
Consider `N#Cc1[nH]c2ccccc2c1N`, for which the Inhibition % worked out at 72.9%.
Turning to `CCN(C(=O)CCl)C(C)c1ccc(F)cc1` (stereo not shown), the Inhibition % turned out to be 9.9%.
Consider `COc1cncc(C#N)n1`, for which the Inhibition % amounted to 9.79%.
As to `Cn1c(=O)c2c(ncn2CCS(=O)(=O)F)n(C)c1=O`, the Inhibition % is reported as 7.95%.
Consider `C=CC(=O)NCCc1noc(-c2ccccn2)n1`, for which the Inhibition % came to 11%.
As to `O=C(O)c1cc(S(=O)(=O)F)cs1`, the Inhibition % came to 90%.
The same measure for `O=C(CCl)NCCc1ccsc1`: 27.9%; for `O=C(CN1C(=O)CCC1=O)c1ccccc1F`: 9.1%.
For `C=CC(=O)N1CCc2c(F)cccc2C1` the value was 6.26%.
Consider `CC1CC1C(=O)N1CC(CS(=O)(=O)F)C1` (stereo not shown), for which the Inhibition % was 16.8%.
With `CC(C)NC(=O)C(C#N)=Cc1cc(F)ccc1F`, the Inhibition % was 1.67%.
`N#Cc1cccc(OCC(F)(F)F)n1`: the Inhibition % came out at -0.809%.
Take `O=C(N[C@H]1CC[C@@H](CS(=O)(=O)F)C1)c1cccs1` (racemic): the Inhibition % is 96.8%.
With `Cn1ccc(NS(=O)(=O)C=Cc2ccccc2)n1`, the Inhibition % is reported as 11.1%.
For `Cl.O=S(=O)(F)CC1CNCCO1` (stereo not shown), the Inhibition % was 11%.
As for `CC(C(=O)NC1CC1c1ccccc1)N1C(=O)CCC1=O` (stereo not shown), the Inhibition % is given as 14.1%.
For `CC1(C)OB(c2ccc(OCCS(C)(=O)=O)cc2)OC1(C)C` the value was -1.19%.
Take `Cc1ccc(NC(=O)CCl)cc1F`: the Inhibition % was 48.3%.
Regarding `O=C1CN(C(=O)CCl)c2ccccc2N1`, the Inhibition % is 56.7%.
For `C=CC(=O)Nc1cnn(C(C)C)c1C1CC1` the value was 10.5%.
The same measure for `C=CC(=O)Nc1nc(COC)cs1`: 8.35%.
The same measure for `Cc1ccccc1N1CCN(C(=O)n2ccnc2)CC1`: 8.38%; for `COC(=O)Nc1ccc(S(=O)(=O)F)cc1[N+](=O)[O-]`: 101%.
For the compound `COc1ccc(C2=CCN(C(=O)CCl)CC2)cc1`, the Inhibition % worked out at 78.7%.
On to `C=C(Cl)CSc1nc(N)cc(N)n1`, for which the Inhibition % is reported as 18.5%.
On to `Cn1cc(C(=O)CCl)cn1`, for which the Inhibition % came to 77.2%.
For the compound `Cl.O=C(CCl)Nc1cccnn1`, the Inhibition % turned out to be 26.1%.
With `C=CC(=O)NCC1CCSCC1`, the Inhibition % is recorded as 2.54%.
Turning to `CC1CC(N2CCn3c(nnc3C3CC3)C2)C(=O)O1` (stereo not shown), the Inhibition % is reported as 18%.
